Test results as given in the supplement of paper PMC10849652.
Targets with a hit are over-represented here; the source holds about 7,900 in all. About 0.6% of all pairs of compound and target were hits.

Tests used:
Test in all cases: log2 fold change, soluble protein after heating vs DMSO (PISA); higher = thermal stabilisation; K562 cells, 10 uM, 30 min; active = over 0.2 and 3.5 SD of the protein, either way, in both replicates (recomputed)
[1] = compound: C1=CC=C(C=C1)[C@H](COC2=CC3=C(C=C2)NC(=O)N3)NC(=O)C4=CC=CN(C4=O)CC5=CC(=C(C=C5)F)F
Method in brief: (§1)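 K562 cells at 2×10^6 cells/mL were treated for 30 min with 10 μM compound, and aliquots were heated for 3 min over 48°C-58°C before pooling. Extraction used PBS with 0.5% NP-40 at 4°C, and soluble protein was the supernatant after 21,000xg for 90 min, measured by TMTpro 16plex LC-MS/MS with channel sums equalised. Thermal stability values, relative to control samples and from duplicates, are log2 fold changes.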

[2] = compound: CC1=C(SC2=C1C(=N[C@H](C3=NN=C(N32)C)CC(=O)N)C4=CC=C(C=C4)Cl)C
Method in brief: as §1

[3] = compound: CC1=C2C(=CC=C1)N=C(N(C2=O)C3=CC=CC=C3C)CN4C=NC5=C(N=CN=C54)N
Method in brief: as §1

[4] = compound: Cc1sc2c(c1C)C(c1ccc(Cl)cc1)=N[C@@H](CC(=O)OC(C)(C)C)c1nnc(C)n1-2
Method in brief: as §1

[5] = compound: c1ccc([C@@H]2C[C@H]2NC2CCNCC2)cc1
Method in brief: as §1

Measured: log2 fold change

TMEM223 (UniProt A0PJW6)
inactive: [1] 0.069 | [2] -0.045 | [3] 0.118 | [4] 0.03 | [5] -0.024

TMEM164 (UniProt Q5U3C3)
Sequence of UniProt Q5U3C3 (Q5U3C3 whole entry, looked up): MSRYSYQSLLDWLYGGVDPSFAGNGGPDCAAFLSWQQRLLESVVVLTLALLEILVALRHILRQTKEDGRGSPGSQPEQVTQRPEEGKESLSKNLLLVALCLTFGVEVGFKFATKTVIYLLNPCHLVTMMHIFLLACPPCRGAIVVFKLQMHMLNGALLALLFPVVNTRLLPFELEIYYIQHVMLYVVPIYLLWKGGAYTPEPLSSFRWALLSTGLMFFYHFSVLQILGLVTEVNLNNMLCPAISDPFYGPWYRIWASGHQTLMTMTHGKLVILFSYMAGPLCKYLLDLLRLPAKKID
inactive: [1] -0.195 | [2] -0.047 | [3] 0.257 | [4] -0.22 | [5] 0.068

TPM2 (UniProt P07951)
Sequence of UniProt P07951 (P07951 whole entry, looked up): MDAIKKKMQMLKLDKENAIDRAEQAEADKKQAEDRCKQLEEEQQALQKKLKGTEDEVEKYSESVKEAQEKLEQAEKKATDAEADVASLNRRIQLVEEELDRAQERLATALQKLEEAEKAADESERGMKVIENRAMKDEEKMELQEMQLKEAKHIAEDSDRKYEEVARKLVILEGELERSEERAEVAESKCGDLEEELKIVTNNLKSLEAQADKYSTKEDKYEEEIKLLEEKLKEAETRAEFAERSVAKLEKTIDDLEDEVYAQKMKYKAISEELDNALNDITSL
inactive: [1] -0.041 | [2] -0.117 | [3] -0.195 | [4] -0.017 | [5] 0.014

TRAPPC13 isoform 5 (UniProt A5PLN9)
Sequence of UniProt A5PLN9 (A5PLN9 whole entry, looked up): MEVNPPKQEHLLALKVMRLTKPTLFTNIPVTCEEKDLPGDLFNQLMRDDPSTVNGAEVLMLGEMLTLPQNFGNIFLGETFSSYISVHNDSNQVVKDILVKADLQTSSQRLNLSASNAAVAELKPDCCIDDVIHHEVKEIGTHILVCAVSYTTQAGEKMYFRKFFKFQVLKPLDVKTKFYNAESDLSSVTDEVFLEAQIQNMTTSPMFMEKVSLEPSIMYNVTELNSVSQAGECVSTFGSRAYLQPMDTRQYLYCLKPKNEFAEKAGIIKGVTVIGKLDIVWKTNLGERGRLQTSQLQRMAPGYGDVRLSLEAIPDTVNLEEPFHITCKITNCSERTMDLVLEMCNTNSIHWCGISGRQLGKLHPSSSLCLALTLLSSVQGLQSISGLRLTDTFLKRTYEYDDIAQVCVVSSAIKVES
inactive: [1] -0.055 | [2] 0.154 | [3] 0.08 | [4] -0.013 | [5] -0.017

VTI1B (UniProt Q9UEU0)
Sequence of UniProt Q9UEU0 (Q9UEU0 whole entry, looked up): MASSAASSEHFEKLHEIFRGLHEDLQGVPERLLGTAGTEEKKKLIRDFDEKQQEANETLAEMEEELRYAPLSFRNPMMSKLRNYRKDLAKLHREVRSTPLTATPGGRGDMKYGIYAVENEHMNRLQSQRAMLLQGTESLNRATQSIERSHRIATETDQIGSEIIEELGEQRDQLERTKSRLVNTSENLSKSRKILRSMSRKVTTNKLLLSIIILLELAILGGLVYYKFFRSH
inactive: [1] 0.015 | [2] -0.002 | [3] 0.045 | [4] -0.032 | [5] 0.02

WARS2 (UniProt Q9UGM6)
Sequence of UniProt Q9UGM6 (Q9UGM6 whole entry, looked up): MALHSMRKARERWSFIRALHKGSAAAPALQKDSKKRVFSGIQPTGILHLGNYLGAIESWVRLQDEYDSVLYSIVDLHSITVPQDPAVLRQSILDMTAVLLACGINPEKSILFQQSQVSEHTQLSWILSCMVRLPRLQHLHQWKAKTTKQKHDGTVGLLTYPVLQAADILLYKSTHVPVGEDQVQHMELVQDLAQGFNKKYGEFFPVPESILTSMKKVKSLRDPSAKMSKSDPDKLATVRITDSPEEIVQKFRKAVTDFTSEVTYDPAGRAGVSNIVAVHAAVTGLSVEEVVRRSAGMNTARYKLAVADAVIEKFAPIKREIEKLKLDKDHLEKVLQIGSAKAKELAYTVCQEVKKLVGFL
inactive: [1] -0.025 | [2] -0.009 | [3] 0.104 | [4] -0.002 | [5] 0.06

TSEN2 (UniProt Q8NCE0)
inactive: [1] -0.05 | [2] 0 | [3] 0.044 | [4] -0.027 | [5] 0.03

TMEM184C (UniProt Q9NVA4)
inactive: [1] 0 | [2] 0.078 | [3] 0.022 | [4] 0.045 | [5] 0.22

VWA8 (UniProt A3KMH1)
inactive: [1] -0.03 | [2] 0.023 | [3] 0.091 | [4] -0.044 | [5] -0.052

TOMM20 (UniProt Q15388)
inactive: [1] 0.021 | [2] 0.025 | [3] 0.028 | [4] 0.006 | [5] 0.008

UGDH (UniProt O60701)
Sequence of UniProt O60701 (O60701 whole entry, looked up): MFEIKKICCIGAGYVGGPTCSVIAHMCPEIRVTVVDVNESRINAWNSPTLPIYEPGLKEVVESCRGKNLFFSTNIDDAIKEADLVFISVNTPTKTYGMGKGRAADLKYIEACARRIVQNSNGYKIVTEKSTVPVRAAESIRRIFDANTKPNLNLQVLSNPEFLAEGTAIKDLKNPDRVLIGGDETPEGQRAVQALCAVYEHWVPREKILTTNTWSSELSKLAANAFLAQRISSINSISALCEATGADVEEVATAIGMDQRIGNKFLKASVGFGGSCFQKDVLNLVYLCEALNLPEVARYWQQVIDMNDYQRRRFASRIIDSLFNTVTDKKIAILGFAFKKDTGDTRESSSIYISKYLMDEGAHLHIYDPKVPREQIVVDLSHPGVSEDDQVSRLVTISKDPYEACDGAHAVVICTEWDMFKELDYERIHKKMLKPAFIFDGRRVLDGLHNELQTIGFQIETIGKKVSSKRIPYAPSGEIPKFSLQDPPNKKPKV
inactive: [1] 0.025 | [2] 0.052 | [3] 0.103 | [4] -0.04 | [5] -0.038

TMEM87B (UniProt Q96K49)
inactive: [1] 0.04 | [2] 0.083 | [3] -0.031 | [4] -0.036 | [5] 0.012

UBAP2L isoform 1 (UniProt Q14157)
inactive: [1] 0.038 | [2] 0.004 | [3] 0.059 | [4] 0.001 | [5] 0.011

TMEM9 (UniProt Q9P0T7)
Sequence of UniProt Q9P0T7 (Q9P0T7 whole entry, looked up): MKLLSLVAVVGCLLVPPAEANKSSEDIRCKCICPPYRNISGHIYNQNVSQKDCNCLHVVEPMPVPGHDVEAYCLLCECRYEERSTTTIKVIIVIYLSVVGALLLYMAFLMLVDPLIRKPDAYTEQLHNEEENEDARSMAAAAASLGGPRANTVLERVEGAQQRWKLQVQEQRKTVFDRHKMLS
inactive: [1] 0.008 | [2] 0.02 | [3] -0.002 | [4] -0.027 | [5] -0.079

VPS33B (UniProt Q9H267)
Sequence of UniProt Q9H267 (Q9H267 whole entry, looked up): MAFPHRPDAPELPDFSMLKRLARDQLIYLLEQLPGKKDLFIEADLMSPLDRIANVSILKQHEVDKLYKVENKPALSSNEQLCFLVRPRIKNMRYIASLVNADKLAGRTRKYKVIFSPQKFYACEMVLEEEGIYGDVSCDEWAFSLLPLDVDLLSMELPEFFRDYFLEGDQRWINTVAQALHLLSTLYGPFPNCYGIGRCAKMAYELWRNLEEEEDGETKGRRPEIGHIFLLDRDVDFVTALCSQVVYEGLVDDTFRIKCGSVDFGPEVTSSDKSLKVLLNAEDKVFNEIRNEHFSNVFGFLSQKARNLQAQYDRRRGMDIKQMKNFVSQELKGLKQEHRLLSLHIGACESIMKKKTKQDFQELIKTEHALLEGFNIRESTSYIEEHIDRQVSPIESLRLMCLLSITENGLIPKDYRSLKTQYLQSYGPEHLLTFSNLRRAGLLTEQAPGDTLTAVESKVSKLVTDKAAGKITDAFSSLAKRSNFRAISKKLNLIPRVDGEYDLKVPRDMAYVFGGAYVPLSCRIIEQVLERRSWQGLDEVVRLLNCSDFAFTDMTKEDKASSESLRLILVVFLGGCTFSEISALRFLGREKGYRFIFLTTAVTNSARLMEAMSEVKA
inactive: [1] -0.102 | [2] 0.021 | [3] 0.03 | [4] 0.008 | [5] -0.064

USP14 (UniProt P54578)
Sequence of UniProt P54578 (P54578 whole entry, looked up): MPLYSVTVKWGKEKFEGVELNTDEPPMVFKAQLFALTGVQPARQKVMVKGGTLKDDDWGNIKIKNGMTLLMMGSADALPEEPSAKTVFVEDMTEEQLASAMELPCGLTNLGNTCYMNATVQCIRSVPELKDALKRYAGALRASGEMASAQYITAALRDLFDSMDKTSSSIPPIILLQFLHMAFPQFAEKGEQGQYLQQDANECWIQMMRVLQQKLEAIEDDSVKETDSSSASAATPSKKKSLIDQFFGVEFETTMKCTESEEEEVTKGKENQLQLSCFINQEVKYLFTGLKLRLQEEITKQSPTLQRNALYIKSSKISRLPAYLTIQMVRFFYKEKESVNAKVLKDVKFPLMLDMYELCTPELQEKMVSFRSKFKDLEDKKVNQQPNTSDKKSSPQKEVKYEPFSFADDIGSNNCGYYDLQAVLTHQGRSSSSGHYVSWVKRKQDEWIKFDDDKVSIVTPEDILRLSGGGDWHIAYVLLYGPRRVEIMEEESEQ
inactive: [1] -0.031 | [2] 0.03 | [3] 0.046 | [4] -0.028 | [5] -0.025

TMEM173 (UniProt Q86WV6)
inactive: [1] -0.035 | [2] 0.045 | [3] 0.086 | [4] -0.099 | [5] -0.005

WASHC5 (UniProt Q12768)
inactive: [1] 0.034 | [2] 0.042 | [3] 0.09 | [4] 0.003 | [5] -0.041

WEE1 (UniProt P30291)
inactive: [1] 0.116 | [2] -0.031 | [3] -0.059 | [4] 0.132 | [5] 0.11

USP7 (UniProt Q93009)
Sequence of UniProt Q93009 (Q93009 whole entry, looked up): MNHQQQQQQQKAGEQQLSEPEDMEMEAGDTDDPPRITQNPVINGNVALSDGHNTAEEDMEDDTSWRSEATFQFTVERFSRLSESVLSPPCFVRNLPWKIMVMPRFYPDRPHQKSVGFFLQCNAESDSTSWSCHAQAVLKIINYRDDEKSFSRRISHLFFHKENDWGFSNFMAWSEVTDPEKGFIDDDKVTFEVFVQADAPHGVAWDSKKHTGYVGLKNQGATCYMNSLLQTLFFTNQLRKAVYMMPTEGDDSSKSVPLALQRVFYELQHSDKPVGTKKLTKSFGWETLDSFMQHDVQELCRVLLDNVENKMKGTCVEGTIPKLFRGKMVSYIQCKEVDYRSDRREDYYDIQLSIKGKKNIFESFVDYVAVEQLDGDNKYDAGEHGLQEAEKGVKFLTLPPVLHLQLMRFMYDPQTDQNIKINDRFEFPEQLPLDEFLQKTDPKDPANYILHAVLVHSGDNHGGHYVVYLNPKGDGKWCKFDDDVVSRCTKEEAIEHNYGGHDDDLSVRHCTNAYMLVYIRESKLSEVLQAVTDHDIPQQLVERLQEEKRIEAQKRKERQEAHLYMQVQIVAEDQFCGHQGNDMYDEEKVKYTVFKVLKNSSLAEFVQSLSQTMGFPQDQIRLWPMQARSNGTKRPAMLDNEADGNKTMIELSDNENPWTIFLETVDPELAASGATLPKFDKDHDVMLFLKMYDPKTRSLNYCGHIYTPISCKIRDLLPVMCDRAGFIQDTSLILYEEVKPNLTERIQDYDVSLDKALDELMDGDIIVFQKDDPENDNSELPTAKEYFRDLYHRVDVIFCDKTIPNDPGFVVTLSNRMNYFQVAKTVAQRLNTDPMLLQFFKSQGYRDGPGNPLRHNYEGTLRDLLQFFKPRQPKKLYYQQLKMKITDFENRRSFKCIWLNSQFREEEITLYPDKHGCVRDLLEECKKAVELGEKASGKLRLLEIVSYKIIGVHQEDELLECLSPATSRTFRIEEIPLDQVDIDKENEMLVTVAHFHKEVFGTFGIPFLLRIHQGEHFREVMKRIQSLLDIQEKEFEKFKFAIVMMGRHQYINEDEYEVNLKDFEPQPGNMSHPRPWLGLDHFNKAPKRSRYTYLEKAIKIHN
inactive: [1] -0.165 | [2] 0.026 | [3] 0.09 | [4] -0.01 | [5] -0.062

TMEM120A (UniProt Q9BXJ8)
Sequence of UniProt Q9BXJ8 (Q9BXJ8 whole entry, looked up): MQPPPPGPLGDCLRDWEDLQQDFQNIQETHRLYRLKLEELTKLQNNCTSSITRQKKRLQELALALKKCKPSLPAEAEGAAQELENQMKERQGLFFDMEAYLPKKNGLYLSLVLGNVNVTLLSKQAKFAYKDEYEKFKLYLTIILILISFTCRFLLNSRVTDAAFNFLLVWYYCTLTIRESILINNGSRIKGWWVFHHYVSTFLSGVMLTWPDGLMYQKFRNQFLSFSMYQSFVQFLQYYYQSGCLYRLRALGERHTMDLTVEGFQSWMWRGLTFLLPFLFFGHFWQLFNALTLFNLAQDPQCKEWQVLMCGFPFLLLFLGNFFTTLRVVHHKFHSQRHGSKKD
inactive: [1] -0.126 | [2] 0.056 | [3] 0.012 | [4] -0.11 | [5] -0.049

TRAPPC11 (UniProt Q7Z392)
inactive: [1] 0.004 | [2] 0.117 | [3] 0.077 | [4] -0.031 | [5] 0.027

WDR61 (UniProt Q9GZS3)
inactive: [1] -0.035 | [2] 0.04 | [3] 0.077 | [4] 0.032 | [5] 0.012

WDR11 (UniProt Q9BZH6)
inactive: [1] -0.076 | [2] 0.067 | [3] 0.111 | [4] 0.05 | [5] 0.023
